# Source: PubChem
# FMDV inh = foot and mouth disease virus antiviral activity | FMDV antiviral cell-based qHTS | Potency, µM (series often up to 57.9 µM), for the others: at the top dose activity change, negative = inhibition, hits mostly inhibitors | 410,000 compounds, 1.2% hits | AID 1159524; calls by dose curve; tested in HEK293T cells; further: read-out not given here; potency means the concentration at half of the fitted maximal effect; nearly all actives have a fitted effect of over 45% in size
# Marburg entry inh = blocks Marburg virus binding to or entry into cells. Marburg virus pseudotyped entry inhibition, cell reporter. Potency, µM (series often up to 37.8 µM), without a hit: at the top dose activity change, negative = inhibition, hits mostly inhibitors. 300,000 compounds, 1.8% hits; calls by dose curve; tested in HEK293 cells; further: potency means the concentration at half of the fitted maximal effect
# HCMV inh = inhibitors of human cytomegalovirus | HFF cells, HCMV-luciferase reporter, 72 h; stronger effect = lower value | activity change, negative = inhibition, % at 57.5 µM | 410,000 compounds, 4.5% hits; in the data active means activity change below about -60%; inconclusive means no clear call, values can overlap the other calls; inactive means above about -39%
#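 After 16 h attachment at 37C, HFF cells received test compound and HCMV-luciferase (1 PFU/cell); reporter luminescence read 72 h later, data normalized against buffer-only and known inhibitor Salinomycin.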
# Lassa entry inh = Lassa virus entry inhibition; Lassa virus pseudotype entry inhibition, cell reporter; Potency, µM (titrated, usually from 37.9 µM), inactives show at the highest dose activity change, negative = inhibition, actives largely listed as inhibitors; 300,000 compounds, 1.2% hits; AID 540256; calls by dose curve; tested in HEK293 cells; further: potency means the concentration at half of the fitted maximal effect; nearly all actives have a fitted effect of over 50% in size
# Vaccinia mCherry = inhibitors of vaccinia virus infection (mCherry reporter signal). Vaccinia virus mCherry reporter infection, fluorescence. Potency, µM (doses to about 36.5 µM), inactives show at the highest dose activity change, negative = inhibition, most hits filed as inhibitors. AID 720579. 310,000 compounds, 0.63% hits; calls by dose curve; tested in A549 cells; further: potency means the concentration at half of the fitted maximal effect; nearly all actives have a fitted effect of over 35% in size
# Vaccinia Venus = vaccinia inhibition (Venus reporter) | Vaccinia virus Venus reporter expression, fluorescence | Potency, µM (highest dose often 36.5 µM), for the others: at the highest dose activity change, negative = inhibition, hits mostly inhibitors | 330,000 compounds, 0.46% hits; calls by dose curve; tested in A549 cells; further: potency means the concentration at half of the fitted maximal effect; nearly all actives have a fitted effect of over 30% in size
# Numbers without * were called inactive; i = inactive; ? = inconclusive; . = not tested or not shown; + = active, no number; ! = not confirmed by another sample; [ ] = dose if it differs, or a comment. Most compounds without a hit are left out; they make up all but 6.5% or so of the library. On the % scale 0 is the no-effect control and ±100 the full control effect.
SMILES,FMDV inh,Marburg entry inh,HCMV inh,Lassa entry inh,Vaccinia mCherry,Vaccinia Venus
O=C(c1ccc(F)c(F)c1)N1CCOc2ccc(CN3CCN(Cc4ccccn4)CC3)cc2C1,-3%,.,.,.,-4%,-12%
CC(=N)C1=C(O)CC(c2ccccc2)CC1=O (configuration not stated),2%,0%[46.1 µM],-99*,12%,20%,-8%
CC(C)(C)NC(=O)C(c1ccc(O)cc1)N(Cc1ccccc1)C(=O)CCC(=O)Nc1nccs1 (configuration not stated),-2%,-28%[46.1 µM],-20,-10%,-11%,-11%
COc1ccc(-c2nc(CSCC(=O)N3CCN(c4ccc(OC)cc4)CC3)c(C)o2)cc1,-24%,-21%[46.1 µM],-29,11%[46.1 µM],-28%,?
CCCN1Cc2cccc(C(=O)Nc3cccc(C(=O)OCC)c3)c2C1=O,0%,0%[46.1 µM],5,0%[46.1 µM],-4%,0%
Cc1ccc(-n2c(C)cc(/C=C3\SC(=O)NC3=O)c2C)cc1,56%,.,25,.,.,.
Cn1c(CN2CCCC2)nc2cc(NC(=O)COc3ccccc3)ccc21,-19%,21%[46.1 µM],7,?,.,-16%
COc1ccc(-c2noc(CSc3nnc(-c4ccncc4)n3-c3ccc(C)cc3)n2)cc1OC,-22%,2%[46.1 µM],-13,-10%[46.1 µM],8%,3%
Cc1cccc(N(CC(=O)N(C)Cc2ccccc2)S(=O)(=O)c2ccccc2)c1C,-5%,?,-63*,-13%[46.1 µM],-18%,-9%
Cc1ccc(Cl)cc1N1CCN(C(=O)COc2ccc(S(=O)(=O)NC(C)C)cc2)CC1,?,.,-89*,.,?,?
CN1C/C(=C/c2cccnc2)C(=O)/C(=C/c2cccnc2)C1,3.2µM*,1.8µM*,-92*,?,?,?
Cc1ccc(-n2c(C3CC3c3ccc(Cl)cc3)n[nH]c2=S)cc1 (configuration not stated),0%,3%,-30,-7%,.,.
COc1ccc(Cl)c2sc(N(CCN(C)C)C(=O)CCS(=O)(=O)c3ccc(C)cc3)nc12,-29%,5%[46.1 µM],6,0%,-30%,-9%
O=c1cc(-c2ccccc2[N+](=O)[O-])oc2ccccc12,27%,?,-66*,?,-20%,?
COc1cc(S(=O)(=O)Nc2ccccc2C)ccc1NC(=O)c1ccncc1,52%,-12%[46.1 µM],-72*,-16%,-11%,-2%
CCOC(=O)c1ccc(N2C(=O)C3CCOc4ccccc4C32)cc1 (configuration not stated),-16%,.,-79*,.,i,?
COc1ccc(-c2noc(CN(C(=O)Cc3ccc(C)cc3)C(C)C)n2)cc1,?,?,-17,?,-15%,-6%
COc1ccc(S(=O)(=O)NN(C)C)cc1N(C)S(=O)(=O)c1ccc(Cl)cc1,-7%,24%,-64*,8%,i,-4%
Cc1cnc(C)c(-c2cc(F)cc3c2OC(CNC(=O)C2CCOC2)C3)n1 (configuration not stated),-10%,.,.,.,-3%,4%
CC(C)NC[C@H](O)COc1ccc(CC(N)=O)cc1,-16%,0.11µM*!,?,20%,-4%,-11%
O=C(CSc1nc2cc(C(=O)NC3CCCC3)ccc2c(=O)n1CC1CCCO1)c1ccc(F)cc1 (configuration not stated),-1%,.,11,-8%[46.1 µM],3%,7%
c1ccc(-c2cccc(-c3ccccn3)n2)nc1,10%,2.1µM*,-101*,2.1µM*,.,.
C/C=C(/C)C(=O)O[C@H]1C(C)=C2[C@H]([C@@H]1OC(=O)CCCCCCC)[C@@](C)(OC(C)=O)C[C@H](OC(=O)CCC)[C@@]1(O)[C@H]2OC(=O)[C@@]1(C)O,1%[39.8 µM],0.15µM*,.,0.33µM*,-2%[20.9 µM],-12%[20.9 µM]
O=C(C1=C(O)C(=O)N(CCCN2CCOCC2)[C@H]1c1ccccn1)c1cc2ccccc2o1,.,3%,.,.,.,.
COc1ccc([C@H]2C[C@H](O)[C@@H](n3cc(COC(=O)c4ccccc4)nn3)CN2CC2CCCCC2)cc1,?,.,-90*,?,-26%,?
SMILES,FMDV inh,Marburg entry inh,HCMV inh,Lassa entry inh,Vaccinia mCherry,Vaccinia Venus
O=C(C1CCN(S(=O)(=O)c2ccc(Br)s2)CC1)N1CCN(c2cccc(Cl)c2)CC1,-29%,-18%[46.1 µM],-30,?,?,-17%
CCOC(=O)C1=CC[C@@H](c2ccc([N+](=O)[O-])cc2)N(S(=O)(=O)c2ccc(C)cc2)[C@H]1c1ccccc1,-17%,.,-14,.,27%,5%
CC(Cc1ccccc1Sc1ccccc1)N(C)C (configuration not stated),-19%,?,-63*,?,-11%,-17%
COc1cc(/C=C2/SC(=Nc3ccc(O)cc3)NC2=O)ccc1O,-4%,.,-77*,.,13µM*,44%
CCCCNC(=O)c1nc2cc(C)c(C)cc2nc1-c1cccc(OC)c1,.,.,19,.,.,.
COc1ccc(CN(C)CC(=O)Nc2ccc(SC(F)F)cc2)cc1OC,18µM*,?,-3,?,-19%,-17%
C[C@H](Cc1ccc(O)c(O)c1)[C@@H](C)Cc1ccc(O)c(O)c1,-27%,14µM*,.,?,-17%,-22%
O=C(CCCN1C(=O)/C(=C/c2ccccc2Cl)SC1=S)Nc1ccccn1,?,?,-97*,?,0%,2%
CCn1c(SCC(=O)c2[nH]c(C)c(C(C)=O)c2C)nnc1-c1ccncc1,.,2%,5,-1%,-9%,-6%
COc1ccc(CCNc2nc(SCc3ccc(Cl)cc3)nc3ccccc23)cc1OC,-4%,.,-25,2%[46.1 µM],-12%,-13%
Cc1cnc(SCc2ccccn2)nc1C1CCCN(C(=O)c2cc3ccccc3oc2=O)C1 (configuration not stated),-28%,.,.,.,-10%,-13%
Cc1cc(Nc2cccc(Cl)c2)nc2ccc(NC(=O)Cc3c(F)cccc3Cl)cc12,-3%,.,-40,-13%[46.1 µM],-10%,-18%
CCn1c(=O)n(CC)c2cc(S(=O)(=O)N3CCc4ccccc43)ccc21,.,?,-92*,-20%,i,?
COCCCNC(=O)c1cnn(-c2ccccc2Cl)c1C1CCN(C(=O)OC(C)(C)C)CC1,-5%,.,+,?,-11%,-2%
O=C(Cn1c(=O)n(Cc2ccco2)c(=O)c2sc3ccccc3c21)Nc1ccc(F)cc1F,-23%,-17%[46.1 µM],-74*,1%[46.1 µM],-11%,-8%
CCCCN1C(=O)c2ccc(C(=O)Nc3ccc(C)c(S(=O)(=O)N(C)C)c3)cc2C1=O,18µM*,?,-28,-28%,-14%,-11%
O=C(c1cccc(-c2ccco2)c1)N1CCCC(N2CCN(c3ccc(F)cc3)CC2)C1 (configuration not stated),35µM*,-31%,.,?,-6%,-17%
COc1ccc(-c2ccc(C(C)=O)cc2)cc1[C@H]1[C@H]2C=CC[C@@H](C)[C@@H]2C(=O)N1Cc1ccccc1,9%,.,-90*,.,?,?
NC(=S)Nc1nc2ccccc2s1,43%,?,-108*,23%,-16%,0%
c1ccc(Nc2nc(NCc3ccco3)c3ccccc3n2)cc1,14µM*,?,-66*,13µM*,i,?
CCC(=O)Nc1cccc(C(=O)/C=C/c2ccccc2)c1,18µM*,?,-104*,10µM*,.,-19%
C[C@@]12C(=O)OC(=O)[C@]1(C)C1CCC2O1,?,.,-99*,.,1.1µM*,1.3µM*
CCOC(=O)c1c(C)[nH]c(CCC(=O)Nc2cc(C)cc(C)c2)c1C,-18%,.,63,8%[46.1 µM],-5%,-10%
COc1ccc2sc(N(Cc3cccnc3)C(=O)C3COc4ccccc4O3)nc2c1 (configuration not stated),-16%,.,?,2%[46.1 µM],i,-25%
Cc1ccc(NS(=O)(=O)c2cccc3cccnc23)cc1Cl,73%,.,-94*,.,.,.
Cc1ccc(C(=O)Nc2nc(-c3ccccn3)cs2)s1,-13%,.,-100*,.,.,.
